About 83,000 compounds went through this panel and 20% of them were active in at least one assay; those are over-represented in the sample as a whole.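 48-hour exposure, single concentration, 96-well plates; percent growth endpoint where 0 means no net growth. Active: below 10.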 The source made the active and inactive calls.
Legend:
Assay in all cases: NCI-60 one-dose screen, 48 h (100 = growth as untreated, 0 = no growth, -100 = all killed)
Conditions in all cases: 10 µM unless noted
[1] = system: DU-145 prostate
[2] = system: K-562 leukemia
[3] = system: MALME-3M melanoma
[4] = system: MDA-MB-231 breast
[5] = system: RXF 393 renal
[6] = system: SF-268 CNS
[7] = system: SF-295 CNS
[8] = system: SF-539 CNS
[9] = system: UACC-257 melanoma
[10] = system: M14 melanoma
[11] = system: HCT-15 colon
[12] = system: HT29 colon
[13] = system: SNB-75 CNS
[14] = system: SNB-19 CNS
[15] = system: U251 CNS
[16] = system: PC-3 prostate
[17] = system: SK-MEL-5 melanoma
[18] = system: UACC-62 melanoma
[19] = system: LOX IMVI melanoma
[20] = system: SK-MEL-28 melanoma

Measured: growth

O=C(Nc1ccc2c(c1)C(=O)c1ccccc1-2)c1ccccc1
inactive: [1] 81.9% | [2] 81.2% | [3] 90.2% | [4] 81.9% | [5] 99.2% | [6] 65.2% | [7] 103% | [8] 52.6% | [9] 111% | [10] 88% | [11] 67.2% | [12] 35.8% | [13] 86.6% | [14] 73% | [16] 92.9% | [17] 97.9% | [18] 90.2% | [19] 73.2% | [20] 105%
active: [15] -13.9%

CCSc1nc(-c2cccs2)n2nc(-c3ccco3)cc2n1
inactive: [1] 113% | [2] 100% | [3] 107% | [4] 91.6% | [5] 107% | [6] 102% | [7] 99.4% | [8] 100% | [9] 103% | [10] 109% | [11] 78% | [12] 88.8% | [13] 84.2% | [14] 109% | [15] 91.4% | [16] 99% | [17] 86.5% | [18] 85.2% | [19] 92% | [20] 113%

O=C(COc1ccc(/C=C2\Cc3ccccc3C2=O)cc1)c1ccc(Cl)cc1
inactive: [1] 117% | [2] 92.9% | [3] 124% | [4] 82.2% | [5] 121% | [6] 120% | [7] 121% | [8] 101% | [9] 100% | [10] 104% | [11] 96.1% | [12] 109% | [13] 94.5% | [14] 95.7% | [15] 93.7% | [16] 92.1% | [17] 98.4% | [18] 95.2% | [19] 92.8% | [20] 117%

COc1ccc2ncccc2c1Cc1c(OC)ccc2ncccc12
inactive: [1] 91.5% | [2] 21.5% | [3] 55.9% | [4] 71.1% | [5] 82.1% | [6] 84.2% | [7] 63.9% | [8] 75% | [9] 68.2% | [10] 56.5% | [11] 57.8% | [12] 30% | [13] 44.1% | [14] 82.2% | [15] 57.4% | [16] 74.6% | [17] 60.5% | [18] 58% | [19] 68.4% | [20] 77.4%

O=C(CNC(=O)c1cccc2ccccc12)Nc1ccccc1Oc1ccc(O)cc1
inactive: [1] 19.5% [5 µM] | [3] 57.9% [5 µM] | [4] 47.7% [5 µM] | [6] 51.7% [5 µM] | [9] 76.7% [5 µM] | [11] 27.4% [5 µM] | [13] 19.7% [5 µM] | [14] 51.9% [5 µM] | [15] 20.8% [5 µM] | [16] 31.1% [5 µM] | [17] 27.7% [5 µM] | [18] 55% [5 µM] | [19] 40.9% [5 µM] | [20] 59.9% [5 µM]
active: [2] 9.54% [5 µM] | [5] -2.89% [5 µM] | [7] 6.5% [5 µM] | [8] -11% [5 µM] | [10] 9.58% [5 µM] | [12] 4.1% [5 µM]

Nc1ccccc1C#Cc1ccccc1C#Cc1ccc(OCCCCCCOc2ccc(C#Cc3ccccc3C#Cc3ccccc3N)cc2)cc1
inactive: [1] 121% | [2] 121% | [3] 97.2% | [4] 86% | [5] 75.3% | [6] 121% | [7] 106% | [8] 97.8% | [9] 101% | [10] 108% | [11] 106% | [12] 108% | [13] 105% | [14] 112% | [15] 100% | [16] 97% | [17] 82.4% | [18] 96.6% | [19] 103% | [20] 109%

O=CN1N=C(c2ccc(Nc3ccnc4cc(Cl)ccc34)cc2)CC1c1ccc(Cl)cc1 (stereo not given)
inactive: [1] 10% | [3] 34.5% | [4] 31.2% | [5] 17.5% | [6] 34.9% | [9] 77.7% | [10] 39.3% | [11] 16.4% | [14] 44.5% | [15] 27.6% | [16] 32.3% | [18] 28.7% | [19] 32% | [20] 39.2%
active: [2] 9.53% | [7] -1.08% | [8] -0.113% | [12] 5.55% | [13] 4.26% | [17] -27.4%

N#Cc1c(NC(=O)c2ccco2)[n+]([O-])c2ccccc2[n+]1[O-]
inactive: [1] 95.5% | [2] 84.9% | [3] 112% | [4] 96.1% | [5] 95.5% | [6] 110% | [7] 107% | [8] 84.4% | [9] 102% | [10] 104% | [11] 116% | [12] 109% | [13] 104% | [14] 96.8% | [15] 106% | [16] 130% | [17] 91% | [18] 81% | [19] 98.3% | [20] 104%

N#Cc1c(NC(=O)c2ccco2)[n+]([O-])c2cc(Cl)c(Cl)cc2[n+]1[O-]
inactive: [1] 103% | [2] 96.4% | [3] 123% | [4] 93.9% | [5] 91.3% | [6] 114% | [7] 135% | [8] 90.4% | [9] 99.3% | [10] 142% | [11] 111% | [12] 103% | [13] 103% | [14] 111% | [15] 102% | [16] 125% | [17] 94.8% | [18] 85.2% | [19] 90.5% | [20] 104%

COc1cc(/C=C2\SC(N3CCCCC3)=NC2=O)ccc1OCCCCCCOc1ccc(/C=C2\SC(N3CCCCC3)=NC2=O)cc1OC
active: [1] -7% | [2] 3.85% | [3] 5.59% | [5] -44.3% | [6] -1.61% | [7] 4.37% | [8] -1.19% | [9] -0.986% | [12] -13.8% | [15] -3.37% | [19] -44.7%
inactive: [4] 20.9% | [10] 13.1% | [11] 25.5% | [13] 18.8% | [14] 44% | [16] 34% | [17] 10.3% | [18] 17.6% | [20] 12.7%

Cc1sc2nc(N3CCCCC3)[nH]c(=O)c2c1C
inactive: [1] 111% | [2] 91.2% | [3] 100% | [4] 99.4% | [5] 101% | [6] 98% | [7] 97% | [8] 97.9% | [9] 89.1% | [10] 98.8% | [11] 103% | [12] 88.6% | [13] 91% | [14] 92.4% | [15] 92.4% | [16] 76.4% | [17] 96.9% | [18] 97.5% | [19] 99% | [20] 103%

O=C(/C=C/c1cccc(Nc2ccnc3cc(Cl)ccc23)c1)c1ccc(Cl)cc1
inactive: [1] 59.6% | [2] 14.6% | [3] 62.5% | [4] 60.4% | [5] 71.9% | [6] 69.2% | [7] 40.2% | [8] 62.5% | [9] 61.3% | [10] 54.3% | [11] 54.8% | [12] 21.8% | [13] 67.6% | [14] 63.2% | [15] 49.9% | [16] 62.9% | [17] 39.6% | [18] 50.2% | [19] 11.2% | [20] 71%

c1ccc2nc(Cn3c[n+](Cc4ccc5ccccc5n4)c4ccccc43)ccc2c1
inactive: [1] 60.8% | [2] 17.8% | [3] 20.3% | [4] 26.4% | [5] 44.1% | [6] 54.9% | [7] 55.5% | [8] 41.5% | [10] 21.7% | [11] 98.7% | [12] 15.5% | [13] 41.4% | [14] 30.5% | [15] 34% | [16] 14.6% | [19] 25.8% | [20] 39.4%
active: [9] -9.49% | [17] -83.9% | [18] -16.4%

COc1cc(C(=O)/C=C/c2cccc(Nc3ccnc4cc(Cl)ccc34)c2)cc(OC)c1OC
inactive: [9] 30.6% | [13] 16.4% | [14] 20.3% | [18] 22.5%
active: [1] -0.714% | [2] -6.81% | [3] 9.8% | [4] -5.45% | [5] -71.9% | [6] -16.6% | [7] 3.06% | [8] -46.1% | [10] -11.6% | [11] -32.1% | [12] -90% | [15] -90.9% | [16] -12.7% | [17] -45.5% | [19] -85.8% | [20] -39.2%

O[N+]1=CC=CCC1=S.On1ccccc1=S.[Zn]
active: [1] -90.1% | [2] -17.7% | [3] -54.9% | [4] -81.4% | [5] -84.9% | [6] -46.6% | [7] -81.5% | [8] -64.8% | [9] -88.8% | [10] -74.2% | [11] -57% | [12] -47.5% | [13] -75.3% | [14] -93% | [15] -86.8% | [16] -50.8% | [17] -93.5% | [18] -78.3% | [19] -70.3% | [20] -87.3%
